Screens as filed in PubChem BioAssay.
ELG1 repair inh: ELG1-dependent DNA repair inhibition; HEK293T ELG1-luciferase reporter, luminescence, 16 h; DNA damage induced by 5-fluorouridine; Potency, µM (doses to about 46.1 µM), for inactives: at the highest dose activity change, negative = inhibition, hits mostly inhibitors; 330,000 tested, 2.3% active; AID 504467; note: % is set by controls: 0 for no effect and ±100 for the full control effect; nearly all actives have a fitted effect of over 55% in size
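5-Fluorouridine DNA damage + compound/DMSO, 2,000 cells/well, 16 h, 37 °C/5% CO2. ONE-Glo, 30 min RT, luminescence. Readout = decrease in reporter signal.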
RORg inh: blocks mouse ROR gamma transcriptional activity; 310,000 tested, 5.4% active; AID 2551; Potency, µM (titrated, usually from 53.6 µM), for the others: at the highest dose activity change, negative = inhibition, usual class: inhibitors; Drosophila S2 Gal4-RORgamma UAS-luciferase reporter, 20 h; note: % is set by controls: 0 for no effect and ±100 for the full control effect; nearly all actives have a fitted effect of over 60% in size
Target sequence (P51450 whole entry, looked up, the tested form may be a part): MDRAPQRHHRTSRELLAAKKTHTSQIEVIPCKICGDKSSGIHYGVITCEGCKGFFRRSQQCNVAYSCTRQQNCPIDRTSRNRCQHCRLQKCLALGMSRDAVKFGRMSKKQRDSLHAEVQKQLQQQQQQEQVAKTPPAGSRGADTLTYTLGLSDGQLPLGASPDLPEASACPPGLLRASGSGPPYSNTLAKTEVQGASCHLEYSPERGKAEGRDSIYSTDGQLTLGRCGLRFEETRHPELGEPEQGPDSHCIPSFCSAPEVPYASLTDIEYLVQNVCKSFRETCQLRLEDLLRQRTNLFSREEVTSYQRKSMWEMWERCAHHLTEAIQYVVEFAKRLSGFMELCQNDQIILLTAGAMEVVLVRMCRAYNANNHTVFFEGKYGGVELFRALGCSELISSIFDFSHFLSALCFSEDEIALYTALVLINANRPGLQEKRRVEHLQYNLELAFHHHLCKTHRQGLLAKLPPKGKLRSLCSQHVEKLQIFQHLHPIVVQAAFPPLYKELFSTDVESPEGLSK
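Drosophila S2 cells stably expressing Gal4-DBD/mouse RORγ fusion under metallothionein promoter plus UAS-luciferase; compound 1 h, then 700 uM CuSO4 induction for 20 h at ambient temperature; inhibition read as reduced luminescence.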
SW480 rereplic: DNA re-replication induction in SW480 cells. SW480 DNA re-replication, Hoechst DNA content imaging, 48 h. Potency, µM (series often up to 46.1 µM), for inactives: at the highest dose re-replication activation, actives largely listed as activators. 340,000 tested, 1.8% active; note: % of control where 0% means no effect; nearly all actives have a fitted effect of over 55% in size
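Image-based DNA-content assay: after two days of treatment, nuclei were labelled with the DNA dye Hoechst and imaged, and hits were compounds raising the count of nuclei showing high fluorescence intensity.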
MCF10A rerep: DNA re-replication induction in MCF 10a cells; 350,000 tested, 2.9% active; Potency, µM (highest dose often 46.1 µM), inactives show at the top dose activity, positive = re-replication, actives largely listed as activators; MCF 10A DNA re-replication, Hoechst nuclear intensity, 48 h; note: % of control where 0% means no effect; nearly all actives have a fitted effect of over 50% in size
Gal4-VP16 FLuc: Gal4-VP16 reporter inhibition counter-screen; Drosophila S2 Gal4-VP16 UAS-luciferase, luminescence, 20 h; Potency, µM (titrated, usually from 53.6 µM), for inactives: top-dose activity, negative = inhibition, hits mostly inhibitors; 310,000 tested, 3.5% active; AID 2546;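 note: Gal4-VP16 expression switched on by copper sulfate through the metallothionein promoter; % is set by controls: 0 for no effect and ±100 for the full control effect; nearly all actives have a fitted effect of over 50% in size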
The depositor's hits bear a star; ? = inconclusive; . = no result given; ! = a repeat was not active; [ ] = dose if it differs, or a comment. Most compounds without a hit are left out; they make up all but 10% or so of the library. Calls come from the whole dose curve; as a rule, active = well fitted curve in the direction sought with a large enough effect; inconclusive = small, poorly fitted or top-dose-only effect, or another doubt; inactive = no such curve, though single readings can be large; an effect the other way counts as inactive or inconclusive. Potency is the fitted concentration of half-maximal effect.

SMILES	ELG1 repair inh	RORg inh	SW480 rereplic	MCF10A rerep	Gal4-VP16 FLuc
O=C1CCC(C(=O)N2CCCCCC2)CN1CCc1ccc(Cl)cc1 (centres undefined)	0.0%	28.3%	-8.1%	0.4%	-4.4%
CCCCN(CC)C(=O)C1CCC(CNS(=O)(=O)c2cccc3nsnc23)CC1 (centres undefined)	?	16.7%	-21.3%	3.7%	0.6%
COCCn1c(CN2CCN(c3cccc(Cl)c3)CC2)nc2c1c(=O)n(C)c(=O)n2C	14.6µM*	18.1%	-14.5%	5.6%	-25.5%
CC(=O)c1ccc(OCCCN2CCCCC2)cc1	?	11.3%	-15.5%	1.0%	-8.1%
CCOc1ccc(C(=O)NC(=S)Nc2ccc(N3CCC(C)CC3)cc2)cc1[N+](=O)[O-]	?	0.398µM*	9.2%	?	?
CSc1nc2c(c(-c3ccc(O)cc3)c1C#N)CCC2	-3.4%	-22.5%	9.1%	25.9µM*	-3.4%
Cc1nc2[nH]c(=S)n(C)c(=O)c2nc1C	9.9%	-34.6%	25.9µM*	0.3%	0.1%
CC(OC(=O)CN1C(=O)c2ccccc2C1=O)C(=O)NC1CCCCC1C (centres undefined)	?	.	1.2%	?	.
Cc1c(Br)c(-c2n[nH]c(=S)n2Cc2ccco2)nn1C	-3.8%	22.4µM*	-300.2%	-1.3%	-2.8%
COC(=O)CNC(=O)COC(=O)c1ccc(Cl)nc1	-7.6%	17.9%	0.8%	-3.6%	-13.7%
S=C(NCc1ccco1)N/N=C/c1cccnc1	-1.2%	11.2µM*	?	-1.6%	?
C=C(Br)Cn1c(CC(C)C)nc2ccccc21	-19.2%	35.5µM*	0.0%	20.1%	-6.2%
O=C(CS(=O)(=O)c1ccccc1)c1ccc2c(c1)OCCO2	?	?	-1.0%	-3.1%	?
O=C(Nc1nnc2n1CCS2)c1ccco1	0.0%	?	-3.3%	9.8%	-7.8%
Cc1cc(NCC2CCCO2)n2c(nc3ccccc32)c1C#N (centres undefined)	.	-2.9%	3.5%	?	-10.0%
CCOc1cc(-c2nc3ccccc3s2)ccc1O	?	-5.1%	1.84µM*	?	0.9%
CCC(C(=O)NC1CCCCCC1)c1ccccc1 (centres undefined)	.	.	-11.1%	0.8%	.
O=C(Cc1c(F)cccc1Cl)OCC(=O)c1ccc[nH]1	?	.	-4.3%	-1.0%	.
CCOc1ccc2[nH]c(=O)c(CN(Cc3ccco3)C(=O)c3cccc(F)c3)cc2c1	0.0%	-3.5%	1.8%	-2.7%	-5.0%
CC(C)(C)C1CCC2(CC1)C(C#N)=C(SCC(=O)Nc1ccccc1)NC(=O)C2C#N (centres undefined)	?	0.0%	?	9.2µM*	?
CN1CCOC(=O)/C1=N/Nc1cc(Cl)ccc1Cl	-16.7%	4.9%	-5.1%	16.0%	11.0%
CS(=O)(=O)c1ccccc1C(=O)Nc1cc2c(cc1C(=O)O)OCCCO2	-7.2%	-23.9%	2.8%	-2.0%	-6.9%
NC(=NCCc1ccccc1)NS(=O)(=O)c1ccccc1F	14.8%	-6.1%	-3.0%	3.5%	0.1%
CCN(CC(=O)Nc1ccccc1OC)Cc1csc(CC(=O)Nc2ccc(C)cc2)n1	9.2µM*	.	?	?	.
CCOC(=O)c1nn(-c2ccc(F)cc2)c(=O)c(C#N)c1C	7.2%	14.9%[1.91 µM]	1.7%	-14.8%	-9.9%
SMILES	ELG1 repair inh	RORg inh	SW480 rereplic	MCF10A rerep	Gal4-VP16 FLuc
COC(=O)CCc1sc(Nc2ccccc2)nc1-c1ccc(OC)cc1	?	-28.3%	1.0%	?	-9.3%
CCOc1ccccc1NC(=S)NCC1CCCO1 (centres undefined)	8.2%	11.2µM*	-12.5%	-2.1%	?
NCCCCCc1nnc(SCc2ccc(Cl)cc2Cl)o1	6.1%	8.91µM*	-3.0%	8.2%	5.62µM*
COC(=O)CSc1[nH]c2ccc(Br)cc2c1[N+](=O)[O-]	-15.8%	2.5%	6.3%	11.6µM*	18.0%
CCCOc1ccc(CNC(=S)Nc2ccccc2)cc1Cl	-0.3%	5.01µM*	?	?	7.08µM*
COc1cccc(-c2nc(CS(=O)CC(=O)NCc3ccc4c(c3)OCO4)c(C)o2)c1 (centres undefined)	-27.1%	-18.4%	-0.7%	14.4%	0.9%
O=C(NC(=S)N1CCN(C/C=C/c2ccccc2)CC1)c1ccc(Cl)nc1	18.3µM*	0.112µM*	3.0%	4.9%	0.316µM*
Cc1cc(C)n2nc(N)c(N=Nc3ccc(Cl)cc3)c2n1	?	-39.0%	7.5%	12.1%	-4.1%
CCCc1nc(SCC(=O)Nc2cc(C)on2)c2ccccc2n1	25.9µM*	-2.0%	?	?	4.0%
CC(c1ccc(F)cc1)n1c(-c2cccs2)n[nH]c1=S (centres undefined)	11.7%	2.82µM*	-0.1%	0.0%	10µM*
NC(=O)NC(=O)CC1S/C(=N/N=C2/NC(=O)CS2)NC1=O (centres undefined)	-6.8%	-29.3%	-5.8%	-0.5%	0.5%
CCOc1cc(S(=O)(=O)NCc2ccncc2)c(C)cc1C	?	?	-13.9%	-17.8%	?
Cn1c(=O)[nH]c(=O)c2c1nc1n2CC(O)CN1c1ccccc1 (centres undefined)	12.0%	-0.9%	0.4%	-2.3%	1.5%
COc1ccc(Nc2c(-c3ccco3)nc3ccc(C)cn23)cc1	5.7%	17.8µM*	2.0%	-1.5%	-9.2%[10 µM]
CCCCn1c(CN2CCN(c3cccc(Cl)c3)CC2)nc2c1c(=O)[nH]c(=O)n2C	?	-3.1%	5.8µM*	?	-8.2%
CC1=C(C(=O)OCc2ccccc2)C(c2ccc([N+](=O)[O-])cc2)NC(=O)N1CCCCCC(=O)O (centres undefined)	5.5%	10µM*	-1.6%	-1.2%	17.6%
CCOc1ccc(S(=O)(=O)N2CCCC(C(=O)N3CCCC3)C2)cc1 (centres undefined)	0.4%	8.6%	-1.9%	-0.6%	2.0%
Cc1ccccc1N=C1NN=C(c2ccccc2F)CS1	?	-80.9%	?	27.0%	?
COc1ccc(C(=O)CSc2nnc(NC(=O)C3CC(=O)N(c4ccccc4)C3)s2)cc1 (centres undefined)	-8.1%	?	2.91µM*	5.6%	-6.7%
COC(=O)c1cccc(S(=O)(=O)N(Cc2ccco2)Cc2cc3ccc(OC)cc3[nH]c2=O)c1	?	?	1.3%	0.0%	-13.8%
CCN(CC)c1ccc(/C=N/NC(=O)CCC(=O)NCc2ccccc2)c(O)c1	-0.2%	3.16µM*	?	?	?
O=C(Cc1ccc(S(=O)(=O)N2CCOCC2)s1)Nc1cc(C(F)(F)F)cc(C(F)(F)F)c1	20.6µM*	.	?	20.6µM*	.
CCCCn1c(N)c(N(CCOC)C(=O)CCNC(=O)c2ccc(Cl)cc2)c(=O)[nH]c1=O	7.7%	.	?	-2.3%	.
O=S1(=O)C=C(SCCN2CCCCC2)c2ccccc21	-2.6%	25.8%	-0.8%	?	-26.0%
CCOC(=O)c1cnc(SSc2ncc(C(=O)OCC)c(N)n2)nc1N	?	10µM*	-2.5%	5.4%	11.2µM*
